These compounds were tested on Perkinsus marinus PRA240 (assay: ATP content (proliferation) relative to DMSO control; higher = more parasite growth (less inhibition)). Settings: 20 µM; 4 days.
Procedure: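 Perkinsus marinus PRA240 trophozoites (2-5x10^6 cells/ml, 100 µl, 96-well) were exposed once to MMV Malaria Box compounds at 20 µM (0.1% DMSO) in triplicate. ATP content (ATPlite bioluminescence) was read at day 4 post-exposure and normalised to DMSO + cells control wells (100% activity). Compounds were identified by joining plate and well to the Malaria Box list.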

SMILES | ATP content
COc1ccc(C(=O)C2CC2c2ccc(Cl)cc2)cc1 (stereo not drawn) | 199%
O=C1c2ccccc2C2=Nc3ccccc3SC(c3cccc(F)c3)C12 (stereo not drawn) | 36.8%
COc1ccccc1N1C(=N)SC(=Cc2ccc(OCc3ccccc3F)cc2)C1=O | 57.5%
O=C(Nc1ccc(Br)cc1)Nc1cccc(Cl)c1 | 142%
COc1ccc(C2Sc3ccccc3N=C3C2=C(O)c2ccccc23)cc1 (stereo not drawn) | 46.2%
CCCCOC(=O)c1ccc(Nc2cc(C)nc3ccc(OC)cc23)cc1 | 93.9%
COC(=O)c1ccc(Cl)c2c1C1C=CCC1C(c1cccc3ccccc13)N2 (stereo not drawn) | 106%
Cc1cc(Nc2ccc(OCc3ccccc3)cc2)nc2cc(O)ccc12 | 4.92%
CCN(CC)CCn1c(=N)n(CC(O)c2ccc(Cl)c(Cl)c2)c2ccccc21 (stereo not drawn) | 110%
COc1ccc(Nc2cc(C)nc(NCc3ccccc3)n2)cc1 | 93.8%
O=C1CC(O)(C(F)(F)C(F)(F)F)Oc2ccccc21 (stereo not drawn) | 34.8%
COc1ccc2sc(N(Cc3cccnc3)C(=O)c3ccc(C#N)cc3)nc2c1 | 111%
Cc1cc(NC(=O)c2ccc(-c3ccccc3)cc2)no1 | 69.1%
CC(=O)NCCc1nc2ccccc2n1Cc1ccc(C(C)C)cc1 | 120%
COCCn1c(C)nc2ccccc2c1=O | 130%
CCn1nc(-c2ccc(C(=O)OC)cc2)nc2c(=O)n(C)c(=O)nc1-2 | 1.37%
COc1ccc(C(=O)NC(c2ccccc2Cl)c2cc(Cl)c3cccnc3c2O)cc1 (stereo not drawn) | 29.8%
CC(C)OCc1cc(CN2CCN(c3cccc(Cl)c3)CC2)c(O)c2ncccc12 | 12%
CCOc1ccc2nc(C)cc(Nc3ccc(N(C)C)cc3)c2c1 | 86.6%

SMILES | ATP content
COc1ccc(CCNC(=O)c2cc(S(=O)(=O)N3CC(C)CC(C)C3)ccc2Sc2ccc(F)cc2)cc1OC (stereo not drawn) | 160%
COc1cc(C(=O)Nc2nc3c(cc4c5c(cccc53)CC4)s2)cc(OC)c1OC | 89.8%
Nc1ccc(-c2nc3cc(Oc4ccc(Oc5ccc6[nH]c(-c7ccc(N)cc7)nc6c5)cc4)ccc3[nH]2)cc1 | 74.1%
COc1ccccc1N1CCN(C(CNS(=O)(=O)c2ccc(Cl)cc2)c2cccnc2)CC1 (stereo not drawn) | 111%
CCN(CC)c1ccc(NC(=O)c2cccs2)cc1 | 64%
c1ccc(CNc2nc(Nc3ccccc3)nc3ccccc23)cc1 | 75.4%
CCOC(=O)C1=CN(C)C=C(C(=O)OCC)C1c1cc(Br)c(OCC)c(OC)c1 | 121%
O=C(Nc1ccccc1O)c1ccc(Oc2cccc(C(=O)Nc3ccccc3O)c2)cc1 | 30.4%
CCOc1c(Cl)cc(CNCC(O)c2ccccc2)cc1OC (stereo not drawn) | 105%
CCCCN(CCCC)S(=O)(=O)c1ccc(NC(=O)c2ccco2)cc1 | 43.3%
FC(F)(F)c1cccc(Nc2nc(-c3ccccc3)nc3ncccc23)c1 | 108%
COc1ccc(CNC(=O)c2cc3c(=O)n4ccccc4nc3n(CCc3ccccc3)c2=N)cc1 | 107%
COc1ccc(N2CCN(C(CNC(=O)C3CCCCC3)c3ccc4c(c3)OCO4)CC2)cc1 (stereo not drawn) | 114%
COc1ccc2nc(C)cc(Nc3ccc(Cl)cc3)c2c1 | 103%
COc1ccc(C2c3ccc4ccccc4c3Oc3ncn(CCCN(C)C)c(=N)c32)cc1 (stereo not drawn) | 202%
COc1ccc2nc(C)cc(Nc3cccc(O)c3)c2c1 | 109%
COc1ccc(Nc2nc(NN=Cc3ccc(O)cc3)nc(Nc3ccc([N+](=O)[O-])cc3)n2)cc1 | 39.1%
Nc1ccc(-c2nc3cc(Cc4ccc5[nH]c(-c6ccc(N)cc6)nc5c4)ccc3[nH]2)cc1 | 135%
COc1ccc(C2c3ccc4ccccc4c3Oc3ncn(CCCn4ccnc4)c(=N)c32)cc1OC (stereo not drawn) | 121%

— the supplement of paper PMC4206467
